# The full list was thinned out, with hits kept by preference.
# IL-1B inflam inh: blocks inflammasome-driven IL-1 beta release; THP-1 LPS/ATP IL-1B secretion, AlphaLISA, 16 h; stronger effect = lower value; activity change, % at 57.5 µM; hit rate 4.7% among 360,000; in the data active = activity change below about -50%; inconclusive = mostly about -30% to -49%
#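 Secreted IL-1B measured by AlphaLISA bead assay after 16 h compound exposure of THP-1 cells; compounds (final up to 57.5 uM) added 1 h before LPS (250 ng/mL) and ATP (1.25 mM) stimulation; lower signal means less secretion.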
# DT40 TDP1 no CPT: qHTS for Inhibitors of human tyrosyl-DNA phosphodiesterase 1 (TDP1): qHTS in cells in absence of CPT | Potency, µM (highest dose often 46.2 µM), inactives show at the top dose activity change, negative = growth inhibition, hits mostly inhibitors | hit rate 15% among 420,000 | DT40 Tdp1-/- hTDP1 cells, no CPT, ATP luminescence, 48 h | AID 686978, 2013; also: potency is read from the fitted curve at half-maximal effect; nearly all actives have a fitted effect of over 55% in size
#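 Growth kinetics read by CellTiter-Glo luminescence after ≥48 hr at 37 °C. Cells: DT40 Tdp1-/- stably carrying human TDP1, 400 per well, compound exposure in the absence of CPT (DMSO vehicle).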
# 12-LOX inh: inhibitors of human 12S-lipoxygenase ALOX12. P18054. purified 12hLO, xylenol orange hydroperoxide absorbance. Potency, µM (series often up to 108 µM), for the others: at the highest dose activity change, negative = inhibition, actives largely listed as inhibitors. hit rate 1.1% among 580,000. AID 1671190; also: potency is read from the fitted curve at half-maximal effect
# Target sequence (P18054 whole entry, looked up): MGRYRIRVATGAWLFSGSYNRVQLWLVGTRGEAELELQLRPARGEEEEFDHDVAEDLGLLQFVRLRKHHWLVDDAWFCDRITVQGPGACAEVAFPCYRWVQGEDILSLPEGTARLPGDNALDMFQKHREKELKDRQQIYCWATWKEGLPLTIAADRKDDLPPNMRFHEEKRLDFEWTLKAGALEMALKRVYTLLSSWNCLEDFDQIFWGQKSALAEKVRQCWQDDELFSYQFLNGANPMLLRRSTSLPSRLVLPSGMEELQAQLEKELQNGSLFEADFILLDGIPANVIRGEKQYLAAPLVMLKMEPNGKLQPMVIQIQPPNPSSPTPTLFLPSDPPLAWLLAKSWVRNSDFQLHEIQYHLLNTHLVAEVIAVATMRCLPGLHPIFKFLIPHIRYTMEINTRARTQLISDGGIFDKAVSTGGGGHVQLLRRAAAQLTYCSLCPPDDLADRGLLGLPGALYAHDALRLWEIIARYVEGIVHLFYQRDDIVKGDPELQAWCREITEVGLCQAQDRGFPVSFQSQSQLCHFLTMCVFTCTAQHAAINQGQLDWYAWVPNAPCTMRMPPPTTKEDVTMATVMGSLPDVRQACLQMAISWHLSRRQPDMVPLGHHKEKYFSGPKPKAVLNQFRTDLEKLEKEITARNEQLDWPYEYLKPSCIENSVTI
#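 Purified human 12hLO (150 nM final) in 25 mM Hepes, 0.01% Triton X-100, pH 7.0 was preincubated 15 min at room temperature with compound. Then 40 uM arachidonic acid was added, 30 min. Hydroperoxide was read by Fe-XO absorbance ratio 573/405 nm.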
# TDP1 cell CPT: DT40-hTDP1 cell growth loss with CPT; chicken DT40 Tdp1-/-;hTDP1 cells + 20 nM CPT, ATP luminescence, 48 h; Potency, µM (titrated, usually from 46.2 µM), inactives show at the top dose activity change, negative = growth inhibition, usual class: inhibitors; hit rate 12% among 420,000; AID 686979; also: potency is read from the fitted curve at half-maximal effect; nearly all actives have a fitted effect of over 55% in size
#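 Cell growth measured by CellTiter-Glo luminescence after a minimum 48 h, 37 C compound exposure with 20 nM CPT in Tdp1-knockout DT40 cells stably expressing hTDP1, seeded 400/well; qHTS titration format.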
# HT1080NT lethal: kills 2HG-producing HT-1080-NT fibrosarcoma cells; HT-1080-NT fibrosarcoma viability, CellTiter-Glo ATP luminescence, 48 h; hit rate 1.6% among 360,000; AID 686970; Potency, µM (titrated, usually from 46.1 µM), inactives show top-dose activity, negative = less viability, actives largely listed as cytotoxic;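 also: NT is the 2HG producing partner of a matched IDH1 knockdown line; potency is read from the fitted curve at half-maximal effect; 0% = DMSO-treated cells and -100% = media-only wells without cells; nearly all actives have a fitted effect of over 55% in size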
#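 Viability of the 2HG-overproducing fibrosarcoma line after 48 hours of compound exposure at 37 degrees C was determined by luminescence with CellTiter-Glo, and concentration-effect curves were then fitted and categorized.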
# HT1080 IDH1KD tx: kills HT-1080 cells with IDH1 knockdown | HT-1080 IDH1 knockdown viability, ATP luminescence, 48 h | Potency, µM (doses to about 46.1 µM), without a hit: top-dose activity, negative = toxicity, most hits filed as cytotoxic | hit rate 2% among 360,000;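 also: potency is read from the fitted curve at half-maximal effect; 0% = DMSO wells and -100% = cell-free medium wells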
#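 CellTiter-Glo luminescence after 48 h compound exposure at 37 degrees C of IDH1-knockdown HT-1080 cells in 5% FBS RPMI. %Activity scaled between DMSO wells and cell-free media wells, with curves fitted and assigned curve classes.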
# * hit, by the source's call; u = inconclusive; x = not tested or not shown; [ ] = another dose, or the depositor's remark. Unless noted, calls follow the shape of the dose curve; as a rule, active = well fitted curve in the direction sought with a large enough effect; inconclusive = small, poorly fitted or top-dose-only effect, or another doubt; inactive = no such curve, though single readings can be large; an effect the other way counts as inactive or inconclusive. Unless noted, % is scaled to controls: 0 for no effect and ±100 for the full control effect.
SMILES,IL-1B inflam inh,DT40 TDP1 no CPT,12-LOX inh,TDP1 cell CPT,HT1080NT lethal,HT1080 IDH1KD tx
CC(C)C(=O)NC(=S)Nc1ccc(NC(=O)c2cccc(Cl)c2)cc1,x,x,16µM*,x,x,x
Cc1ccccc1N1C(=O)c2cccc3c(N(C)CCO)ccc(c23)C1=O,u,-26%,u,u,-18%,9%
COCCn1c(SC2CCCCC2=O)nnc1-c1ccncc1 (stereo not drawn),13,-14%,-15%,-10%,20%,21%
Cc1csc(NC(=O)c2cc3c(s2)CCCCC3)n1,-63*,15µM*,0%,u,u,u
Cc1cccc(Nc2nc(N3CCCC3)nc(N3CCCC3)n2)c1,-26,-30%,u,u,9%,7%
O=c1oc2ccc(F)cc2cc1S(=O)(=O)N1CCc2ccccc2C1,x,x,4%,x,x,x
COc1c(C)cc(C(O)c2ncc(-c3ccccc3C(F)(F)F)[nH]2)cc1C (stereo not drawn),-12,u,1%,u,-16%,-15%
CCCCc1ccc(NC(=O)OC)cc1,-13,u,184%,-3%,9%,8%
CC(C)CN1C(=O)CO[C@H](c2ccc(NC(=O)C3CCCC3)cc2)[C@H]1CO,x,x,19%[176 µM],x,x,x
O=[N+]([O-])c1ccc(Nc2c3ccccc3nc3ccccc23)cc1,-3,u,u,u,u,u
Cc1ccc(C)c(NC(=O)c2ccccc2O)c1,6,9.2µM*,0%,8.2µM*,u,u
CCOC(=O)c1c(NC(=O)CSc2ncccn2)sc2c1CC(C)(C)NC2(C)C,-57*,-2%,9%,-2%,-16%,-16%
CCOCCCNc1nc2cc(OC)c(OC)cc2c2nc(-c3ccccc3)nn12,x,6.5µM*,-2%,10µM*,x,x
CCOC(=O)c1c(NC(=O)CN2CCOCC2)sc2c1CCCC2,7,21µM*,0%,u,-1%,-3%
Cc1ccccc1NC(=O)c1cnn2cccnc12,x,x,21%,x,x,x
COc1ccccc1Nc1c2c(nc3ccc(NC(=O)c4cccc(OC)c4OC)cc13)CCCC2,x,13µM*,u,5.8µM*,x,x
CCOc1ccc(-n2c(=O)c3c(C)c(C)sc3n(CC(=O)N3CCC(C)CC3)c2=O)cc1,x,21µM*,u,u,x,x
CN(C)c1ccc(CNC(=O)C2CCN(Cc3cc4ccccc4n3Cc3ccccc3)CC2)cc1,x,13µM*,-30%,16µM*,x,x
CCc1ccc(-c2cn3c(n2)sc2cc(C(=O)NC4CCCCC4)ccc23)cc1,x,6.5µM*,-13%,3.7µM*,x,x
CCOC(=O)Cn1c(CN(Cc2ccccc2)Cc2ccccc2)nc2c1c(=O)n(C)c(=O)n2C,29,u,-17%,21µM*,0%,9%
Cc1ccc(NC(=O)c2ccc(Cl)cc2[N+](=O)[O-])nc1,37,3.3µM*,-30%,3.3µM*,5.8µM*,4.6µM*
CCc1cccc2c1NC(=O)C2(O)CC(=O)c1ccc(Cl)cc1 (stereo not drawn),x,x,-51%,x,x,x
CCCC(=O)NCCc1nc2ccccc2n1Cc1c(F)cccc1Cl,x,15µM*,-4%,21µM*,x,x
c1cc(-c2ccnc3nc(CCC4CCCC4)nn23)ccn1,x,x,35%,x,x,x
Cc1nc(-c2c3n(c(=O)n(CC(=O)Nc4cccc(C(C)C)c4)c2=O)CCCCC3)no1,x,x,-4%,x,x,x
SMILES,IL-1B inflam inh,DT40 TDP1 no CPT,12-LOX inh,TDP1 cell CPT,HT1080NT lethal,HT1080 IDH1KD tx
Cc1ccc2c(Cn3nnc(-c4ccccc4C)n3)cc(=O)oc2c1,x,x,5%,x,x,x
Cc1cccc(OC(C)C(=O)NN)c1 (stereo not drawn),x,x,8%,x,x,x
CN(C)/C=N/c1c(C#N)cnn1-c1ncnc2sc(-c3ccccc3)cc12,-16,18µM*,3%,21µM*,-9%,-11%
CCOc1ccccc1NC(=O)Cc1c[nH]c2ccccc12,x,x,-24%,x,x,x
CCC(=NNC(=O)c1ccc2c(c1)nc(C)n2CC)c1cc(F)ccc1O,81,12µM*,0%,13µM*,-6%,u
Cc1cc(N2CCC3(CCCN(CC4CCC4)C3=O)C2)nc2ccccc12 (stereo not drawn),x,x,42%,x,x,x
O=[N+]([O-])c1cccnc1Nc1ccc(Cl)cc1,4,1%,-3%,2%,-1%,4%
CCC(CC)C(=O)Nc1cccc(-c2nc3ccccc3s2)c1,x,u,-24%,21µM*,x,x
Nc1nc(SCc2ccccc2)c2ncn(C3CCCO3)c2n1 (stereo not drawn),-10,u,-30%,u,-12%,0%
N#Cc1ccc(-c2csc(NC(=O)/C=C/c3cccs3)n2)cc1,-5,10µM*,-14%,13µM*,-18%,-17%
O=C(C=C(O)c1ccc(Cl)cc1)C(=O)NNC(=O)C(O)(c1ccccc1)c1ccccc1,-5,u,14µM*,8%,u,-12%
O=C(Nc1cccc(Cl)c1)N1CCOC(CN(CC2CC2)C(=O)c2cccc(F)c2)C1 (stereo not drawn),x,x,2%,x,x,x
COC(=O)C1=C(C)Nc2ncnn2C1c1ccc(OC(=O)c2ccccc2)cc1 (stereo not drawn),14,u,-8%,8.2µM*,-3%,-10%
COc1ccc(N2CCN(C(=O)CSc3nnc(-c4cccnc4)n3-c3ccccc3)CC2)cc1,-18,-21%,-14%,-28%,0%,-3%
CC1C(=O)N(Cc2cn(CCC3OCCO3)nn2)CCS(=O)(=O)N1Cc1ccc(-c2cccc(CO)c2)cc1 (stereo not drawn),1,-5%,-45%,6%,4%,2%
CCCCc1cc(=O)oc2c(C)c(OC(C)C(=O)OCC)ccc12 (stereo not drawn),x,x,0%,x,x,x
O=C(NNc1ccccc1Br)C(O)(c1cccc(C(F)(F)F)c1)c1cccc(C(F)(F)F)c1,-59*,15µM*,-32%,29µM*,21µM*,u
CCn1c(SCc2ccccc2Cl)nc(=O)c2c(C(=O)OC)cc(C3CC3)nc21,x,16µM*,-17%,12µM*,x,x
Cc1cc(C)nc(Nc2nc(-c3ccccc3)c3ccc(Cl)cc3n2)n1,x,x,28%,x,x,x
Cc1sc2ncnc(N=Nc3c(O)[nH]c4ccccc34)c2c1C,32,23µM*,1%,-8%,8%,2%
O=C(c1nc(-c2cccc(C(F)(F)F)c2)c2cnccn12)N1CCN(c2ncccn2)CC1,x,x,-3%,x,x,x

# High-throughput results from PubChem BioAssay.
